Results filed as inconclusive are left out. A call without a number means that no potency is given here. Unmarked numbers belong to inactive results. Active and inactive are the calls of the source. The call rests on the fitted dose curve; in most records, active means well fitted inhibition curve with a large enough effect; inconclusive means small, poorly fitted or top-dose-only effect; inactive means flat fitted curve, though single readings scatter.
Potency means the concentration at half of the fitted maximal effect.

The assay can be described thus: P-glycoprotein substrates identified in KB-8-5-11 adenocarcinoma cell line, qHTS therapeutic library screen (AID 1346987). Further: nearly all actives have a fitted effect of over 65% in size. The note with it: KB-8-5-11 (P-gp overexpressing) viability, CellTiter-Glo, 72 h; series mostly up to 44.5 µM. The essentials: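 Human cervical adenocarcinoma KB-8-5-11 cells, selected in colchicine to over-express P-gp and assayed without it, were exposed for 72 h to titrated compounds. An ATP-based luminescent viability signal gave AC50.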
As for `C=C1CN(Cc2ccc(C(=O)Nc3ccccc3N)cc2)C(=O)c2ccccc21`, the Potency is 1.3 µM (active).

As for `C=CC1(C)C=C2CCC3C(C)(C)C(O[C@@H]4O[C@@H](CO)[C@H](O)[C@H]4O)CCC3(C)C2CC1O[C@@H]1O[C@H](C)[C@H](O)[C@H](O)[C@H]1O` (some centres undefined), the Potency result was “inactive”.

Take `CC(=O)OC1C(c2ccccc2)CCC(c2ccccc2)C1OC(C)=O` (centres undefined): the Potency result was “inactive”.

Take `CC(=O)O[C@H]1CC[C@H](C)[C@@]2(C)[C@H](OC(C)=O)c3c(C)coc3C(=O)[C@H]12`: the Potency result was “inactive”.

As to `C[C@@H]1C[C@@H]2O[C@H]2/C=C\C=C\C(=O)Cc2c(Cl)c(O)cc(O)c2C(=O)O1`, the Potency is 1.01 µM (active).

Turning to `O=C(Nc1ccc(S(=O)(=O)Nc2nccs2)cc1)C(c1ccccc1)c1ccccc1`, the Potency result was “inactive”.

On to `O=C(/C=C/c1ccc(O)cc1)N[C@@H](Cc1ccc(O)cc1)C(=O)O`, for which the Potency entry was “inactive”.

For `CC/C=C\CCO[C@@H]1O[C@H](CO)[C@@H](O)[C@H](O)[C@H]1O`, the Potency entry is “inactive”.

`NCc1ccc(Nc2ncc(F)c(Nc3ccccc3)n2)cc1`: the Potency was 5.8 µM (active).

Take `CC(CCC1(O)OC2CC3C4CCC5CC(O[C@@H]6O[C@H](CO)[C@@H](O)[C@H](O)[C@H]6O[C@@H]6O[C@@H](C)[C@H](O)[C@@H](O)[C@H]6O)C(O)CC5(C)C4CCC3(C)C2C1C)CO[C@@H]1O[C@H](CO)[C@@H](O)[C@H](O)[C@H]1O` (some centres undefined): the activity change, negative = cytotoxicity was 1.44% [at 9.29 µM].

Turning to `Cc1noc(-c2ccc(-c3ccc(CC(=O)O)cc3)cc2)c1NC(=O)O[C@H](C)c1ccccc1`, the Potency result is “inactive”.

For `O=C(Nc1ccccc1)N1CCN(Cc2ccc3ccccc3n2)CC1`, the Potency entry is “inactive”.

On to `O=C1Nc2ccccc2C(O)(c2ccccc2)C1O` (centres undefined), for which the Potency entry was “inactive”.

For the molecule `CC(=O)OC[C@]12[C@H](OC(C)=O)C(=O)[C@@H]3[C@@H](OC(C)=O)[C@@]14O[C@@]3(C)COC(=O)c1cccnc1[C@@H](C)[C@H](C)C(=O)O[C@@H]([C@H](O)[C@@H]2OC(C)=O)[C@]4(C)O`, the Potency result was “inactive”.

For the molecule `C=C1C[C@@]23CCC4[C@@](C)(CCC[C@@]4(C)C(=O)OC)C2CC[C@@H]1C3` (some centres undefined), the Potency entry is “inactive”.

For `Cc1cc(Nc2ncc3cc(-c4c(Cl)cccc4Cl)c(=O)n(C)c3n2)ccc1F`, the Potency is 1.3 µM (active).

`COc1ccc(CCO[C@@H]2O[C@H](CO[C@@H]3OC[C@H](O)[C@H](O)[C@H]3O)[C@@H](O)[C@H](O)[C@H]2O)cc1`: the Potency result was “inactive”.

`C=C1C(OC(=O)/C(C)=C\C)[C@@]23CCC4[C@@](C)(CCC[C@@]4(C)C(=O)O)C2CC[C@H]1C3OC(C)=O` (some centres undefined): the Potency entry is “inactive”.

Turning to `O=C(Cc1ccc(-c2ccccc2)cc1)NC1CCC1`, the Potency result is “inactive”.

For `CC(C)CC(=O)O[C@@H]1OC=C(CO[C@@H]2O[C@H](CO)[C@@H](O)[C@H](O)[C@H]2O)[C@H]2[C@@H]3O[C@H]3[C@@](O)(CO)[C@@H]12`, the Potency entry is “inactive”.

As for `CCO[C@@H]1OC(=O)C[C@@H]1NC(=O)[C@@H]1CCCN1C(=O)[C@@H](NC(=O)c1ccc(N)c(Cl)c1)C(C)(C)C`, the Potency entry was “inactive”.

As to `C=C1C(OC2OCC(O)C(O)C2O)CC2C(C)(C)C(O)CCC2(C)C1CC/C(C)=C\CO` (centres undefined), the Potency entry is “inactive”.

`C[C@H]1O[C@@H](O[C@H]2CC[C@@]3(C)C(CC[C@]4(C)C3CC=C3C5CC(C)(C)CC[C@]5(C(=O)O)CC[C@]34C(=O)O)C2(C)C)[C@H](O)[C@@H](O)[C@@H]1O` (some centres undefined): the Potency result is “inactive”.

As for `CCCN1CCC(c2cccc(S(C)(=O)=O)c2)CC1`, the Potency entry was “inactive”.

As for `CCCC(=O)O[C@@H]1[C@@H]2[C@@H](OC(C)=O)[C@]3(C)C(=O)[C@H]4[C@@H](OC(C)=O)C(C)(C)C[C@H]4[C@]3(C)C(=O)[C@@]2(OC(C)=O)C[C@@H]1C`, the Potency entry is “inactive”.

Take `CC(C)(O)CC(CO)NC(=O)CC(O)CC(=O)Cc1ccccc1` (centres undefined): the Potency entry is “inactive”.

As for `CCC(C)C(=O)OC1CC(O)C23C4OCC5(C(O)CC2C1(C)C(O)O4)C3C(=O)C(O)C1(C)C(O)(c2ccoc2)CC2OC251` (centres undefined), the Potency entry was “inactive”.

Take `Cc1ccc(-c2ccc3ncc4c(c3n2)n(C2CCN(C(=O)[C@H](C)O)CC2)c(=O)n4C)cn1`: the Potency was 0.164 µM (active).

As to `O=[N+]([O-])c1cn2c(n1)OCC(OCc1ccc(OC(F)(F)F)cc1)C2` (centres undefined), the Potency result is “inactive”.

For `COC(=O)C1(C)c2[nH]c3ccccc3c2CCN1C(=O)CCl` (centres undefined), the Potency is 10.3 µM (active).

In the case of `CC(C)(C)NCCCNC(=O)c1cccc(Br)c1`, the Potency result was “inactive”.

In the case of `CC1=CC(=O)CC(C)(C)[C@@]1(O)CC[C@@H](C)O[C@@H]1O[C@H](CO)[C@@H](O)[C@H](O)[C@H]1O`, the Potency entry is “inactive”.

Consider `C[C@@]12CC[C@@H]3[C@@](CC[C@H]4[C@@]3(C)CCC[C@@]4(C)C(=O)O)(CC1=O)C2`, for which the Potency result is “inactive”.

With `COc1ccc(-c2ccc(-c3cn(C(=O)N4CCCCC4c4ccccc4)nn3)cc2)cc1` (centres undefined), the Potency result is “inactive”.

Turning to `Cn1cncc1C(N)(c1ccc(Cl)cc1)c1ccc2c(c1)c(-c1cccc(Cl)c1)cc(=O)n2C` (centres undefined), the Potency was 3.26 µM (active).

Take `COc1cc(O)cc(C)c1C(=O)O[C@H]1[C@@H](OC(C)=O)[C@H](n2ccc(=O)[nH]c2=O)O[C@@H]1CO`: the Potency entry is “inactive”.

On to `COc1cc(O)c([C@@H](CC(=O)N2CC(C)CC(C)C2)c2ccc3c(c2)OCO3)c(OC)c1` (some centres undefined), for which the Potency result is “inactive”.

For the molecule `Cc1c(NC(=O)c2cc(C(N)=O)nc3cc(F)ccc23)c(C(F)(F)F)nn1Cc1ccc(C#N)cc1`, the Potency entry was “inactive”.

As for `Clc1cc2c(NC3CCCC3)nnc(-c3ccncc3)c2cc1Cl`, the Potency entry is “inactive”.

The values above are taken from PubChem BioAssay (NCATS).
